In all, about 53,000 sequences went through this assay and about 3,700 (7%) were called active. Many of the other results were omitted from the sample, so actives are more common in it than they were. Unmarked numbers belong to inactive results.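 The calls were made as follows: active = gene knockdowns whose robust z-score for IL-1 alpha signal is at least 2 or at most -2, so actives lie on both sides; inactive = the rest.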

The nature of this test: Components of the Cytosolic LPS Sensing Pathway: Gene Identification via Genome-wide siRNA Screen.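 Also: robust z of the log signal after scaling to non-targeting control siRNA wells of the plate.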 To be noted: RAW264.7 macrophages, IL-1a HTRF, actives lie on both sides, screened at 100 nM (by protocol), cells primed 5 h with Pam3CSK4 first. The essentials:
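RAW264.7; siRNA 100 nM final, RNAiMAX, 48h 37 degrees C; Pam3CSK4 5 h; LipidA + TransIT-TKO 24 h; IL-1a HTRF; CellTiter-Glo viability; robust z vs negative-control median.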
Background: In TR-FRET formats the signal depends on donor and acceptor labels being close together.
Consider CCGUGUGACAUUUGAGUAUTT against Crhbp, for which the z-score was 1.42.

For the sequence GGCAUUGGAAUAAAAUUUGTT against Rfk, the z-score was 0.267.

Consider GGACUGACUGGCUUCAUUGTT against Atl2, for which the z-score is -2.52 (active). For GGGAAGUUCAGUUCAAUACTT against Hps4 the value was 1.11; for GGAGGCAGCCAAAGAAAACTT against Bmp8a, 0.462. For GGUAUCCAAGAAAACCUAUTT against Tnmd, the z-score was 0.475. For the sequence GCUGACCUUCAUUCAUAUATT against Vmn1r27, the z-score was -2.06 (active). GGAGAAUAAGCAAAUCCUUTT against Cfap20dc: the z-score is -0.937. GCCUUGGACUGCUUUGGAUTT against Dync1li1: the z-score is -0.379. For the sequence GGAUGUUAACAUUGAGCAATT against Asb11, the z-score was -0.0828. As for GCACAAUUAUGAGAGUGCATT against Grin1, the z-score is -0.91. As for GGAAACCAUCUUUGAACUUTT against Specc1l, the z-score was 0.54. For the sequence GGUAACUCUCCUUAGCCAGTT against Klk10, the z-score is -0.0493. Consider GGUGUGAAGGAGAAGUUCATT against Atp6v1a, for which the z-score is 2.01 (active).

As to GGAAGAACGACAAGAACAUTT against Tgfbr2, the z-score is 1.02. On to GGGCAGUCUGAUAGAGGAUTT against Adam30, for which the z-score was -0.632. Under CCUUCUAGUGCAUCAGUGGTT against Olfr890 stands -0.508. For CGUAGACAUGGCCUUUUUUTT against Dipk1c, the z-score is -0.863.

On to GGUAACCAAAACAAUUCUGTT against Cog8, for which the z-score was -0.00241. Under GGCGUAUACCGGGAAUCCUTT against Ndrg1 stands -0.505. For “GGAGGCAGCAGUUAUUGUGTT against Ly6a”, the z-score was -0.486. Turning to GCAUCCUCUCACUCUCAAUTT against Grin2a, the z-score is 2.37 (active).

Turning to GGAGAAAAGCAAUAAUGAATT against Klf12, the z-score was -1.07.

Consider CCAUACAUAAAAAGCCGCCTT against Il1rl1, for which the z-score was 1.29. With GCGAUGCUCCUAAUUCUUATT against Dusp21, the z-score was -1.18. For GGAGAUUGGGAUCAAUUAGTT against Sall3, the z-score was 0.576. Under GGGAUGUCUUCCUAUACAGTT against Cope stands -2.78 (active); under GGACUUAUUUCUUUAAGGATT against Mmp17, -0.567. For CGAUCACCAUGAUGAAUUCTT against Bex3, the z-score was -0.128. As for CCCUAUUGUCAAUAUUCUATT against Nr1h5, the z-score was 0.492. GGACACCAAUCACAUUUGATT against Cngb3: the z-score is -2.21 (active). Under GCAUUUCUACUGGAUUGUGTT against Luc7l2 stands 0.0609. Consider GGUUUCUUCUUCUGUUCAUTT against Ostc, for which the z-score was 1.13.

As for GCCAUGCACUAACUUGAAUTT against Adamts4, the z-score is -0.0391. As to GGCAAAGUGAGUAAGACAGTT against Habp2, the z-score was 0.0806. With GGUGAUGUCCUAUUUCAAATT against Erp27, the z-score was 0.302. Turning to GGAUUUCUUCUUAUGAUGATT against Khnyn, the z-score is -1.21. For GGUUGUGGACACAUCCAAATT against Aacs, the z-score is 2.08 (active).

For CGGGAAGAGUACUUGUUUUTT against Cfl1, the z-score was 0.153. For GGAAUAUCCCAACAUCUGUTT against Upp1 the value was -0.899; for GGCUGUAAUUUUGAACAAUTT against Rnf17, -1.42; for GGAAAACCCAGGUCAGAAUTT against Serpina9, -1.07. Under GCGCAGUCAGACCAUAUAUTT against Fbxl5 stands -0.874; under AGACCUUGAGAACAUUCUUTT against Nkx2-6, 0.925. In the case of CCCAUCCAAUGCUUAUGUGTT against Scg5, the z-score is -0.421.

In the case of GGACCAGUUUGAGUAUGAGTT against Tmem11, the z-score is -1.58. Under GGAGGUUUUCCACCACUUGTT against Efcc1 stands -2.04 (active).

As for GCCUCCAUUAUUUGUUCUGTT against Olfr1058, the z-score is -0.177.

Turning to GGGCUAAGGACAGAAUUACTT against Tusc2, the z-score is -0.0196.

As for UCAACUGCUUAGAGCAUGUTT against Tmem259, the z-score was 0.653. As to GCAGGUUGCUAUGCAUAUGTT against 9930038B18Rik, the z-score was 0.722. Under GGAUAGGGAUUGGAGAUAUTT against Stn1 stands 0.203. Consider “GGACUUGAUCAAUGGCUAUTT against Wscd1”, for which the z-score was -0.043. In the case of GGCUUAUCAUAUGAAGACATT against Aplp2, the z-score was 2.33 (active).

In the case of CCCUUAAAGGGUAGCAUUUTT against Ncan, the z-score was 0.837.

With CCCACUACUGUAAGACAUGTT against Trim46, the z-score is 0.614. Under GGACUCAUGUUCAACACAGTT against Dimt1 stands -0.87; under GUCAUCAAUCAAGUCUUGATT against Olfr1408, -0.0822; under GCCAAGCUCGCCAAGAUUATT against P4ha2, 0.273. In the case of GGUUAUAUCCAUGUGACACTT against Nkg7, the z-score is -1.15.

GGACAUGGAUGACACUGAUTT against Tsr3: the z-score is -1.99. Consider GGUACUCGAAUCUGACCUCTT against Nqo1, for which the z-score is 2.04 (active). As to GGGUUUCAGUCUUCUUAUCTT against Olfr556, the z-score is -0.891. GGUGACAUAUUUGAAGUGGTT against Dmwd: the z-score was -0.000303. In the case of GGAACUGCUCAAGAUCAAGTT against Plagl2, the z-score was 1.92.

As to GGAGUUUUGUGAACUAUGATT against Slc36a3, the z-score was -2.73 (active). For GGUAUUUAAGUGAUACAUCTT against Ddost, the z-score is -0.321. For GGGAUUUUGUACAUUUUUGTT against Egln3 the value was 1.51; for GGAAGGAAGGAAUAAAACUTT against Fitm2, -0.981; for CCAGCAAUGUACCAGUUCATT against Micos13, -2.02 (active). For the sequence GGUCAUAGCUUAGAAGGUGTT against Rhov, the z-score is -0.233.

As for GGCCAUCCAAGCAUGAGUUTT against Rbfa, the z-score was 1.37. Under GGAGCCUAUCGCUUUACUCTT against Vps16 stands 1.18; under GGAUGUCUGACACAAGUGUTT against Olfr390, 3.42 (active). With CCUCUCAGAUUUUCACAUATT against Zfp599, the z-score is 1.36.

In the case of GGACUAAGCAAUCUCUUUUTT against Gspt2, the z-score is 0.81. For the sequence CCGGCUUAUGCUCAACUUCTT against Bpifb1, the z-score is 0.29.

Regarding GCCUGGUAGUUAGUCAGAATT against Klf11, the z-score was 2.4 (active). Under CCACUUUCAACCUGACCGUTT against Pcdhac2 stands 0.345; under GGAGUCCUUUAAGAUUAUATT against Pex13, 1.3. As for GGUUAAUCUUAACAACAUCTT against Tmod1, the z-score is 0.266. For the sequence GGCCAAGUGAUAGAGUUCATT against Crygd, the z-score is 1.22.

Consider “UCUUACACUUCGUGUUCCATT against Gpr6”, for which the z-score is 3.12 (active). Take GGAAAUGAACUCAUAGCCATT against Olfr121: the z-score was 0.0495. Consider GCCUAAUCAUUCCCAGCAUTT against Oog2, for which the z-score is 0.211. CCAUCAAGCGAUUUGUGGUTT against Rnf103: the z-score is -0.156. As for GGUAGACACCUUGUUCUUATT against Nap1l3, the z-score was 1.03. For CCUAUGUAACACAAACAUUTT against Orc5 the value was 0.721. For the sequence GGCUUCUUCAGAUCCUAAATT against Olfr554, the z-score is -0.615.

Take GCACCAUGAAUUCUAUUGCTT against Kcnmb1: the z-score was -0.24.

GCAACAAGAGGGCAGAAUGTT against Olfr518: the z-score was -2.22 (active). Under GGUGUUUGAUAAUGAAGAGTT against Dnah1 stands -0.214; under GGAAUUUUCUCAUGAUCUUTT against Krtap3-3, 0.813; under GGUACAAAAUGGCUUGUUGTT against Tmem215, 2.53 (active).

Consider GCCAGUGCAUGAAAGAUAUTT against Kansl1l, for which the z-score is -0.772.

On to GGUUUAUAGGCCUUCUUCCTT against Flot2, for which the z-score is -0.763. As for GGUGUGAUUGAAGAAGCGGTT against Gpr37, the z-score was -0.463. As to GGAAGGAUAUGAGAAUUUCTT against Nt5c3, the z-score is 2.51 (active). On to GCGAGAGAUGAAAUGGGUGTT against Tbc1d10c, for which the z-score was 1.07.

Consider CGGUGAAGACUAUCAUGGUTT against Tln1, for which the z-score is -0.791.

For GCAAUCGACCGCAUCCUAATT against Gm4827, the z-score was -1.32. In the case of GCCUUUGUGAGGAUUAAACTT against Fam83f, the z-score was -0.000611. Under GGGCCAAAUUUGAAUCCCUTT against Rcan1 stands -2.09 (active). Take GCCCAUAGUAUAAAAUACCTT against Dzip1: the z-score was 1.06. In the case of GCAGUGUAUACCUGGGCUATT against 1700001C19Rik, the z-score was 0.388. With GGAAGCACAUAGAAGCCAATT against Defb11, the z-score was -0.504.

Consider GCGGCCACGGGACGGCGGUTT against Hmx2, for which the z-score was -0.455. Regarding GGAAAAAGAACACCUUUUATT against Ints6l, the z-score is -0.74.

The values are drawn from PubChem BioAssay AID1508600 (Functional Genomics Laboratory (NCATS/FGL), 2020).
